Results on 17 compounds are retold here after PubChem BioAssay (EPA / NIEHS).

“And” between values parts separate entries of the source, which are not always exact repeats. Identical values can stand only once. Some structures have more than one record in an assay (separate samples or runs), and their calls can disagree. The source made the active and inactive calls. The calls were made as follows: active = hit-call score of the fitted dose curve at least 0.9, where 1 is the maximum; inactive = score below 0.9.

Assay [1] can be described thus: ATG_CRE_CIS: Attagene CIS-FACTORIAL HepG2 Assay for human cAMP Responsive Element (CRE) binding protein 3 (AID 2282926). The note with it: HepG2 CRE cis-reporter, Attagene multiplexed mRNA; actives raise or lower the signal. Put shortly:
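Cells carrying cis-regulated reporter constructs respond through their own endogenous factors. After 24 h treatment, RNA is reverse-transcribed, amplified, labelled and sized by capillary electrophoresis; up- and down-regulation are both scored against vehicle.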

Assay [2] concerns the target CCAAT/enhancer-binding protein beta (Homo sapiens) (UniProt P17676). The assay is described as follows: ATG_C_EBP_CIS: Attagene CIS-FACTORIAL HepG2 Assay for human CCAAT/Enhancer Binding Protein (C/EBP) beta (AID 2282927). Conditions: HepG2 Attagene cis-factorial transcription factor reporter; actives raise or lower the signal. Put shortly:
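HepG2, transient MRTU transfection, 24 h treatment. RT-PCR plus CE fluorescence; DMSO negative control, bidirectional fit.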

The nature of assay [3]: ATG_CMV_CIS: Attagene CIS-FACTORIAL HepG2 Assay for human CMV (Internal Marker) (AID 2282928).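 Also: endpoint acts as a background internal control marker rather than a target.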 The note with it: HepG2 CMV promoter reporter, transcription factor profiling; actives raise or lower the signal. An outline of the steps: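 Fluorescence intensity of RT-PCR-derived reporter fragments, resolved by capillary electrophoresis, gives the signal. HepG2 liver cells bearing transfected cis-element reporters were treated 24 h; activity in either direction was fit relative to DMSO-treated controls.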

Assay [4] in a line: ATG_DR4_LXR_CIS: Attagene CIS-FACTORIAL HepG2 Assay for human Liver X Receptor (LXR), DR4 submotif (AID 2282929). The note with it: HepG2 Attagene DR4 cis-reporter, mRNA transcription; actives raise or lower the signal. An outline of the steps: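 Readout: reporter transcript fluorescence after RT-PCR and capillary electrophoresis, fitted bidirectionally against DMSO controls. Human HepG2 liver cells carried transiently transfected multiplexed reporter constructs; endogenous transcription factor activity measured 24 h post-dosing.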

Assay [5] addresses Aryl hydrocarbon receptor (Homo sapiens) (UniProt P35869). The assay is described as follows: ATG_Ahr_CIS: Attagene CIS-FACTORIAL HepG2 Assay for human Aryl Hydrocarbon Receptor (Ahr) (AID 2282930). Conditions: HepG2 AhR cis-factorial reporter transcription; actives raise or lower the signal. Put shortly:
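Endogenous factor activity is tracked through cis-promoter reporter units transfected into HepG2 cells. Transcript levels at 24 h are read by fluorescent RT-PCR and capillary electrophoresis, with activity in either direction scored relative to DMSO.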

Assay [6] in a line: ATG_AP_1_CIS: Attagene CIS-FACTORIAL HepG2 Assay for human Activator Protein 1 (AP-1) (AID 2282931). The note with it: HepG2 Attagene cis-factorial AP-1 reporter mRNA; actives raise or lower the signal. Put shortly: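 Reporter transcripts were measured 24 h after dosing by RT-PCR and capillary electrophoresis of fluorescent fragments. Cells: HepG2 carrying transfected cis-regulated reporter constructs reading endogenous factor activity. Gain or loss fitted against DMSO.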

Assay [7] in a line: ATG_AP_2_CIS: Attagene CIS-FACTORIAL HepG2 Assay for human Activator Protein 2 (AP-2) (AID 2282932). The note with it: HepG2 AP-2 cis-reporter, Attagene transcription factor profiling; actives raise or lower the signal. An outline of the steps: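 Liver-derived HepG2 line, cis-reporter system measuring endogenous factors; 24 h dosing; reporter mRNA detected by fluorescent RT-PCR and capillary electrophoresis.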

A short description of assay [8]: ATG_BRE_CIS: Attagene CIS-FACTORIAL HepG2 Assay for human Bone Morphogenetic Protein (BMP) Response Element (BRE) (AID 2282933). Conditions: HepG2 BMP response element reporter, Attagene transcription factor profiling; actives raise or lower the signal. An outline of the steps: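 After a 24 h chemical treatment, transiently transfected HepG2 cells were lysed for RNA; reporter transcripts were quantified by fluorescent RT-PCR and capillary electrophoresis, normalised to DMSO.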

The target in assay [9] is Retinoic acid receptor alpha (Homo sapiens) (UniProt P10276). The assay is described as follows: ATG_DR5_RAR_CIS: Attagene CIS-FACTORIAL HepG2 Assay for human Retinoic Acid Receptor Alpha (RARE), DR5 submotif (AID 2282934).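 As to AC50: reporter responds to endogenous RAR alpha beta and gamma in HepG2 not RARA alone.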 The note with it: HepG2 Attagene cis-factorial RARE DR5 reporter, mRNA; actives raise or lower the signal. An outline of the steps: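 After 24 h of chemical exposure, transiently transfected HepG2 cells were lysed for total RNA; the DR5-regulated reporter transcript was quantified via RT-PCR and capillary electrophoresis, with activity fitted bidirectionally against DMSO.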
Chain of Retinoic acid receptor alpha (Homo sapiens) (P10276 whole entry, looked up): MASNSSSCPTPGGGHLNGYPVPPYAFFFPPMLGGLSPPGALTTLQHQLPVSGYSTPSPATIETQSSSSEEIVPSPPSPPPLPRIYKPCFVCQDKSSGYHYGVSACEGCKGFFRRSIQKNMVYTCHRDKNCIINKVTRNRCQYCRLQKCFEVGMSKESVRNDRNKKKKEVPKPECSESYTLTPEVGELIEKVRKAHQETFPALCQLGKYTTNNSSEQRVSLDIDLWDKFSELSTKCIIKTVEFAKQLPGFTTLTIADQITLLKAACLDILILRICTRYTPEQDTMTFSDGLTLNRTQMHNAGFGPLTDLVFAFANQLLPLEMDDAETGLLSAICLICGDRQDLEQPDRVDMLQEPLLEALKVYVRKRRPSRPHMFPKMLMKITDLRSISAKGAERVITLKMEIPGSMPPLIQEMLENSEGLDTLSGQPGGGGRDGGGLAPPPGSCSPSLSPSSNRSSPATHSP

In assay [10] the target is Transcription factor E2F1 (Homo sapiens) (UniProt Q01094). The assay is described as follows: ATG_E2F_CIS: Attagene CIS-FACTORIAL HepG2 Assay for human E2F Transcription Factor 1 (AID 2282935). The note with it: HepG2 Attagene cis-reporter, E2F reporter RNA transcripts; actives raise or lower the signal. Put shortly: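 Liver-derived HepG2 cells expressing transfected promoter-driven reporter units received test chemical for 24 hours. Signal gains or losses were fitted bidirectionally against DMSO.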
Chain of Transcription factor E2F1 (Homo sapiens) (Q01094 whole entry, looked up): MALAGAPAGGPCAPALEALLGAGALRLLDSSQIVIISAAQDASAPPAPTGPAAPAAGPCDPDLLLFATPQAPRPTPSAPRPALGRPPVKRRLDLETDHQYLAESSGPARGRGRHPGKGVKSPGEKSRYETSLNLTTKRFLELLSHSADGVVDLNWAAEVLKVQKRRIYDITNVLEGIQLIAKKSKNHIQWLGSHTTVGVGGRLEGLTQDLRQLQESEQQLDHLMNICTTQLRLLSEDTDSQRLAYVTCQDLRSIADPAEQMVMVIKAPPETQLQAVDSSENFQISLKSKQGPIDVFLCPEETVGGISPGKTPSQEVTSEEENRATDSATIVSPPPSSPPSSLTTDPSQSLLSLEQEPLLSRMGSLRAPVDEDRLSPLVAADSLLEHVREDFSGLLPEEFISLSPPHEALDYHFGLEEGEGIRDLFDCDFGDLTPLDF

Chain of CCAAT/enhancer-binding protein beta (Homo sapiens) (P17676 whole entry, looked up): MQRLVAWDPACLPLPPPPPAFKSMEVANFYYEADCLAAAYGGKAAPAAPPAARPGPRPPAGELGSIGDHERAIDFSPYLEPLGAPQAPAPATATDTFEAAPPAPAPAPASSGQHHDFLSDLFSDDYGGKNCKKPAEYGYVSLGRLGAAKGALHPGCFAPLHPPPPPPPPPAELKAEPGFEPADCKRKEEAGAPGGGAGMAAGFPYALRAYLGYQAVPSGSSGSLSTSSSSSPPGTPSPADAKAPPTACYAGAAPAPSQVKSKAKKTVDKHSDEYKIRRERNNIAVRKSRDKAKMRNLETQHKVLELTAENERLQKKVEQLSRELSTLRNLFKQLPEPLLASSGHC
Chain of Aryl hydrocarbon receptor (Homo sapiens) (P35869 whole entry, looked up): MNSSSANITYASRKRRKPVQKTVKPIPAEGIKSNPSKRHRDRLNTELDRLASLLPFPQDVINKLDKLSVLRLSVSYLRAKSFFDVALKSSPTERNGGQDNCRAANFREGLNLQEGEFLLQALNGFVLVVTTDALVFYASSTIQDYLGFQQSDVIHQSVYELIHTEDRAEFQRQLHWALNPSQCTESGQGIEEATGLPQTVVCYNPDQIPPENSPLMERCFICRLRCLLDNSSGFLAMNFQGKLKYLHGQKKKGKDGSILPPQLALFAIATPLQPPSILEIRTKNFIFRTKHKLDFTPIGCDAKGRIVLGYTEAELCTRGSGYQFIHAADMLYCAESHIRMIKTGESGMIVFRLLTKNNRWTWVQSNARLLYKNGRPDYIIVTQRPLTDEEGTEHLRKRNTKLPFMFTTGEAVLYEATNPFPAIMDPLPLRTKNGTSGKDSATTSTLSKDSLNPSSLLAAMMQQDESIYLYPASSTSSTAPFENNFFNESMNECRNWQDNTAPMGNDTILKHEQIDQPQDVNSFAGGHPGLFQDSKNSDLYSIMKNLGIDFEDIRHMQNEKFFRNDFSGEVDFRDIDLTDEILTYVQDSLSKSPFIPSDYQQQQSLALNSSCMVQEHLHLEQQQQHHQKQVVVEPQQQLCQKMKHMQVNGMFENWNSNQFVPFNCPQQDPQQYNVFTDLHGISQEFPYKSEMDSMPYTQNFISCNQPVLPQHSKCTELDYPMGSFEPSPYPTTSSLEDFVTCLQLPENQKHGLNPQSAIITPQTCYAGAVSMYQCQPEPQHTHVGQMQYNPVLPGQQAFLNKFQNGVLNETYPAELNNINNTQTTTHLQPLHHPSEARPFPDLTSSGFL

As for `C#CC(C)(C)NC(=O)c1cc(Cl)cc(Cl)c1`, the AC50 (commonly the midpoint of the concentration-response curve, whichever way the signal moves) in assay [1] was 29 µM (active); in assay [2], 20.5 µM (active); in assay [3] it was 39.3 µM (active); in assay [8], 22.5 µM (active). In addition, the compound was called inactive in assay [4], in assay [5], in [6], in assay [7], in assay [9] and in assay [10].

As for `CCOP(=S)(OCC)Oc1ccc2c(C)c(Cl)c(=O)oc2c1`, the outcome in [1], in assay [2], in assay [3], in assay [4], in [5] and in assay [6] was inactive. The compound was called inactive in assay [7], in assay [8] and in [10]. Further, the AC50 in [9] is 1.59 µM (active).

On to `CN1COCN(Cc2cnc(Cl)s2)C1=N[N+](=O)[O-]`, for which the compound was called inactive in assay [1], in [2], in assay [3], in assay [4], in assay [5] and in assay [6]. Moreover, the compound was classed as inactive in [7], in assay [8], in assay [9] and in [10].

In the case of `CCOP(=S)(OCC)SCCSCC`, the outcome in [1], in assay [2], in [3], in assay [4], in [5] and in [6] was inactive. The compound was called inactive in [7], in assay [8], in assay [9] and in assay [10].

With `CCOC(=O)COc1cc(-c2nn(C)c(OC(F)F)c2Cl)c(F)cc1Cl`, the call in assay [1], in assay [2], in [3], in assay [4], in [5] and in [6] was inactive. In addition, the outcome in assay [7], in assay [8], in [9] and in assay [10] was inactive.

Regarding `CNc1cnn(-c2cccc(C(F)(F)F)c2)c(=O)c1Cl`, the results for the half-maximal activity concentration (AC50) in [1], in assay [6] and in [8] were 19.7 µM (active), 29.5 µM (active) and 17.8 µM (active), respectively. In addition, the result in assay [2], in assay [3], in assay [4], in assay [5], in [7] and in assay [9] was inactive. Further, in [10], the call was inactive.

For `CN(C)[C@@H]1C(=O)C(C(N)=O)=C(O)[C@@]2(O)C(=O)C3=C(O)c4c(O)cccc4[C@@](C)(O)[C@H]3[C@H](O)[C@@H]12`, the outcome in assay [1], in assay [2], in assay [3], in assay [4], in assay [5] and in assay [6] was inactive. Also, the compound was classed as inactive in assay [7], in assay [8] and in assay [10]. Also, the AC50 in assay [5] is 66.3 µM (active) and 37.9 µM (active); in assay [8] it was 71.1 µM (active).

For the compound `CCCCOC(=O)c1ccccc1C(=O)O`, the result in assay [1], in assay [2], in assay [3], in [4], in assay [5] and in assay [6] was inactive. The call in assay [7], in [8], in assay [9] and in assay [10] was inactive.

Take `CCCOc1nn(C(=O)NS(=O)(=O)c2ccccc2C(=O)OC)c(=O)n1C`: the compound was called inactive in assay [1], in [2], in [3], in assay [4], in assay [5] and in assay [6]. Also, the compound was classed as inactive in assay [7], in [8], in assay [9] and in [10].

Turning to `O=[N+]([O-])c1cc(C(F)(F)F)c(Cl)c([N+](=O)[O-])c1Nc1ncc(C(F)(F)F)cc1Cl`, the compound was classed as inactive in [1], in [2], in assay [3], in assay [4], in assay [5] and in [6]. Also, the compound was called inactive in assay [7], in assay [8], in assay [9] and in [10]. The AC50 is 7.85 µM (active) in [2]; 11.1 µM (active) in [4]; 19.1 µM (active) in assay [5]; 2.7 µM (active) in assay [6]; 2.63 µM (active) in [8]; 9.39 µM (active) in assay [10].

With `CCOP(=O)(NC(C)C)Oc1ccc(SC)c(C)c1` (configuration not stated), the call in assay [1], in [2], in assay [3], in assay [4], in [5] and in assay [6] was inactive. Moreover, the compound was classed as inactive in [7], in assay [8] and in assay [10]. The AC50 in [9] is 14.2 µM (active).

As for `CC(C1CC1)C(O)(Cn1cncn1)c1ccc(Cl)cc1` (configuration not stated), the call in assay [1], in assay [2], in assay [3], in assay [5], in [6] and in assay [7] was inactive. For the same compound, the result in assay [8], in assay [9] and in assay [10] was inactive. Moreover, in assay [4], the AC50 is 11.3 µM (active).

Take `CCCCSP(=O)(SCCCC)SCCCC`: the result in [1], in [2], in assay [5], in [7] and in assay [9] was inactive. In addition, the concentration at half-maximal activity (AC50) is 39.3 µM (active) in assay [3]; 72.9 µM (active) in assay [4]; 70.1 µM (active) in assay [6]; 40.1 µM (active) in [8]; 58.3 µM (active) in assay [10].

For `CC1=NNC(=O)N(/N=C/c2cccnc2)C1`, the compound was classed as inactive in assay [1], in [2], in [3], in [4], in assay [5] and in assay [6]. The compound was called inactive in [7], in assay [8], in assay [9] and in assay [10].

For the compound `CCCCN(CC)c1c([N+](=O)[O-])cc(C(F)(F)F)cc1[N+](=O)[O-]`, the compound was called inactive in [1], in assay [2], in assay [3], in assay [4], in [5] and in [6]. Besides, the outcome in assay [7], in [8] and in assay [10] was inactive. Also, in [9], the AC50 is 20.1 µM (active).

Turning to `CON=C(C(=O)OC)c1ccccc1CON=C(C)c1cccc(C(F)(F)F)c1`, the outcome in assay [1], in assay [3], in assay [5], in assay [6], in assay [7] and in assay [9] was inactive. Further, the compound was classed as inactive in assay [10]. For the same compound, the results for the concentration at half-maximal activity (AC50) in assay [2], in assay [4] and in assay [8] were 66.7 µM (active), 24 µM (active) and 25 µM (active), respectively.

Regarding `CCc1cccc(C)c1N(C(=O)CCl)C(C)COC` (configuration not stated), the compound was classed as inactive in assay [1], in assay [2], in [3], in assay [5], in [7] and in [8]. Besides, the compound was classed as inactive in assay [9] and in assay [10]. The concentration at half-maximal activity (AC50) was 32.1 µM (active) in assay [4] and 9.57 µM (active) in assay [6].
